# Measurements taken from PubChem BioAssay AID1117283 (Broad Institute, 2014).
# Entries with a potency or affinity are not part of this list. A number with no mark means an inactive call.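 The calls were made as follows: active = fluorescent signal decreased by at least 40%; inconclusive = no clear call, values can overlap the other calls; inactive = the rest, including activity opposite to the expected direction.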
# Test: inhibition of fibronectin matrix deposition – AH1F cells, Alexa488-fibronectin fluorescence, cherry-pick, set 2, dose response (AID 1117283);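 also: AH1F fibroblasts given Alexa488-labelled fibronectin at 24 nM final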
# Conditions: AH1F fibroblasts, overnight; series mostly up to 35 µM; activity change, negative = inhibition: at the top concentration
row,Compound,"activity change, negative = inhibition"
1,C[C@H](O)C#Cc1ccc2c(c1)O[C@@H](CN(C)C)[C@H](C)CN([C@@H](C)CO)S2(=O)=O,-3.5%
2,O=C(c1cccnc1)N1C[C@@H]2[C@H](c3ccccc31)[C@@H](CO)N2CC1CCCC1,-3.72%
3,C[C@@H](O)C#Cc1ccc2c(c1)O[C@@H](CN(C)C)[C@@H](C)CN([C@@H](C)CO)S2(=O)=O,-0.196%
4,O=C(c1cccnc1)N1C[C@H]2[C@@H](c3ccccc31)[C@@H](CO)N2CC1CCCC1,4.21%
5,C[C@@H]1CN([C@H](C)CO)C(=O)c2cc(-c3ccccc3)cnc2O[C@H]1CN(C)C(=O)c1cccc(F)c1,14.2%
6,COc1ncccc1C(=O)NC1CCCc2c1cnn2-c1ccc(C)c(C)c1 (configuration not stated),-5.54%
7,C[C@H]1CN([C@@H](C)CO)C(=O)c2cc(-c3ccccc3)cnc2O[C@H]1CN(C)C(=O)c1cccc(F)c1,-7.12%
8,COC(=O)C[C@@H]1CC[C@H]2[C@@H](COc3ccc(NC(=O)Cc4cccs4)cc3C(=O)N2C)O1,1.52%
9,Cc1ccc(C(O)c2ncc(-c3cccc4ccccc34)[nH]2)cc1F (configuration not stated),-7.33%
10,CN1CCN(C(=O)c2cccc(-c3cnc4cnc(-c5ccccc5Oc5ccccc5)cn34)c2)CC1,8.73%
11,O=C(CN1CCCC1)Nc1ccc(Oc2ccc(NC(=O)CN3CCCC3)cc2)cc1,4.45%
12,Cc1cccc(NC(=O)c2ccc(S(=O)(=O)N3CCCCC3)cc2)n1,-4.63%
13,O=S(=O)(c1cccc(F)c1)N1CC[C@H]2[C@H](CO)Nc3ccc(-c4cccc(F)c4)cc3[C@H]21,-8.58%
14,C[C@H](CO)N1C[C@H](C)[C@@H](CN(C)Cc2ccc(-c3ccccc3)cc2)Oc2ccc(NC(=O)C3CCCCC3)cc2C1=O,-7.32%
15,CC(C)C(=O)Nc1ccc2c(c1)C(=O)N(C)[C@@H]1CC[C@H](CC(=O)O)O[C@@H]1CO2,7.63%
16,CSc1ccccc1C(=O)C1CCCN(C(=O)CCc2cccnc2)C1 (configuration not stated),0.149%
17,Cc1ccc([N+](=O)[O-])cc1NC(=O)CN(C(=O)c1ccccc1Cl)C1CCCCC1,-2.21%
18,COCC(=O)Nc1ccc2c(c1)C(=O)N(C)[C@@H]1CC[C@H](CC(=O)NCc3ccccc3Cl)O[C@@H]1CO2,-0.399%
19,CC(C)Cc1nnc(NC(=O)CSc2nc(N)cc(=O)[nH]2)s1,4.83%

row,Compound,"activity change, negative = inhibition"
1,Cc1ccc(N(CC(=O)NCc2ccco2)S(=O)(=O)c2ccccc2)cc1,-11.7%
2,COC(=O)C[C@@H]1CC[C@H]2[C@H](COc3ccc(NC(=O)Cc4cccs4)cc3C(=O)N2C)O1,-4.43% [at 30 µM]
3,CC(=O)Nc1cccc(-c2ccnc3c2CC(C)(C(=O)Nc2cccc(C(F)(F)F)c2)O3)c1 (configuration not stated),-5.01%
4,CO[C@H]1CN(C)C(=O)c2ccc(NC(=O)Nc3ccc(Cl)c(Cl)c3)cc2OC[C@H](C)NC[C@H]1C,-3.99%
5,C[C@H]1CN([C@@H](C)CO)C(=O)c2cc(NC(=O)CCCN(C)C)ccc2O[C@@H]1CN(C)Cc1ccc(-c2ccccc2)cc1,38.9%
6,CO[C@H]1CN(C)C(=O)c2cc(NC(=O)Nc3ccc(Cl)c(Cl)c3)ccc2OC[C@@H](C)NC[C@H]1C,6.57%
7,Cc1c(NC(=O)c2ccc3nsnc3c2)cccc1[N+](=O)[O-],11.2%
8,COC(=O)C[C@@H]1CC[C@@H]2[C@H](COc3ccc(NC(=O)Cc4cccs4)cc3C(=O)N2C)O1,7.5%
9,CN1c2ccc(-c3ccccc3)cc2[C@H]2[C@H](CCN2C(=O)CN2CCOCC2)[C@H]1CO,-7.43%
10,C[C@H]1CN([C@@H](C)CO)C(=O)c2cc(-c3ccccc3)cnc2O[C@@H]1CN(C)Cc1ccccc1,-1.31%
11,CO[C@H]1CN(C)C(=O)c2cc(NC(=O)Nc3ccc(C(F)(F)F)cc3)ccc2OC[C@H](C)NC[C@H]1C,-0.807%
12,C[C@@H]1CN([C@@H](C)CO)C(=O)c2cc(NC(=O)CCCN(C)C)ccc2O[C@H]1CN(C)Cc1ccc(-c2ccccc2)cc1,2.11%
13,COc1ccc(-c2csc(CCn3nc(C)cc3C)n2)cc1OC,-4.81%
14,CCOC(=O)C1=C(C)Nc2nc3ccccc3n2C1c1ccncc1 (configuration not stated),-4.18%
15,Cc1cccc(N2CCN(S(=O)(=O)c3cn(C)cn3)CC2)c1C,3.91%
16,C[C@H]1CN([C@@H](C)CO)C(=O)c2cc(-c3ccccc3)cnc2O[C@H]1CN(C)Cc1ccccc1,11.9%
17,Cc1ccc(S(=O)(=O)N2CC[C@@H]3[C@H](CO)Nc4ccc(-c5cccc(C(=O)N(C)C)c5)cc4[C@@H]32)cc1,1.14%
18,COC(=O)C[C@@H]1CC[C@@H]2[C@@H](COc3ccc(NC(=O)Cc4cccs4)cc3C(=O)N2C)O1,-6.16%
